From PubChem BioAssay (EPA / NIEHS)
Calls of active or inactive are those of the source. How the source made its calls: active means hit-call score of the fitted dose curve at least 0.9, where 1 is the maximum; inactive means score below 0.9.

Experiment: APR_HepG2_p53Act_24hr: Apredica 24-hour HepG2 Assay for p53 Activation (AID 2282913)
Conditions: high-content imaging, actives raise or lower the signal
Experimental: APR_HepG2_24hr is a cell-based, multiplexed-readout assay that uses HepG2, a human liver cell line, with measurements taken at 24 hours after chemical dosing in a 384-well plate.APR_HepG2_p53Act_24hr is one of 10 assay component(s) measured or calculated from the APR_HepG2_24hr assay. It is designed to make measurements of dna content, a form of viability reporter, as detected with fluorescence intensity signals by HCS Fluorescent Imaging technology.Data from the assay component APR_HepG2_p53Act_24hr was analyzed into 1 assay endpoint. This assay endpoint, APR_HepG2_p53Act_24hr, was analyzed with bidirectional fitting relative to DMSO as the negative control and baseline of activity. Using a type of viability reporter, measures of protein for gain or loss-of-signal activity can be used to understand the signaling at the pathway-level as they relate to the gene TP53. Furthermore, this assay endpoint can be referred to as a primary readout, because this assay has produced multiple assay endpoints where this one serves a signaling function. To generalize the intended target to other relatable targets, this assay endpoint is annotated to the dna binding intended target family, where the subfamily is tumor suppressor.
Cells were treated with dimethyl sulfoxide (DMSO) as a solvent control at a final concentration of 0.5% v/v or with compounds in DMSO with a resulting final DMSO concentration of 0.5% v/v. Compound treatment was done at concentrations of 0.39, 0.78, 1.56, 3.12, 6.24, 12.5, 25, 50, 100, and 200 uM in duplicate on each plate. Cells were treated with compounds for 1, 24, or 72 hr. Carbonyl […] m-chloro-phenylhydrazone (CCCP) and taxol were used as positive controls for mitochondrial function and cytoskeletal stability, respectively; DMSO served as the negative control for this experiment. Cells were fixed by the direct addition of 50 uL formaldehyde in Hank's Balanced Salt Solution (HBSS) to a final concentration of 3.7%. After incubation in the fixation medium for 30 min at room temperature (293-298 K), cells were rinsed twice with HBSS and treated with cell permeabilization buffer (16 uL of 0.5% Triton X-100) for 10 min at room temperature (293-298 K) before labeling. For mitochondrial membrane potential and mitochondrial measurements, pre-fixed cells were incubated with 50 uL of MitoTracker Red CMXRos (Invitrogen) at a concentration of 250 nM for 30 min before fixation. In the remaining cases, post-fixed cells were labeled by incubation with a multiplexed mixture of primary antibodies in HBSS for 60 min at room temperature (293-298 K) to detect immunoreactivity of c-Jun (1:500), phospho-histone H3 (1:100), phospho-histone H2A.x (1:200), p53 (1:400), alpha-tubulin (1:200) and Hoechst 33342 (2 ug/mL). Cells were labeled for multiplexed imaging on two separate plates: a) Hoechst 33342, MitoTracker Red, phospho-histone H3, and alpha-tubulin, and b) Hoechst 33342, phospho-histone H2A.x, and c-Jun. A final rinse with HBSS (50 uL) was performed before analysis. The primary and secondary antibodies for the proteins were phospho-histone H3 (rabbit anti-phospho-histone H3 and FITC-donkey anti-rabbit IgG), phospho-histone H2A.x (mouse anti-phospho-histone H2A.x and FITC-donkey anti-mouse IgG), c-Jun (rabbit anti-phospho-c-Jun and Cy3-donkey anti-rabbit IgG), p53 (sheep anti-p53 and Cy5-donkey anti-sheep IgG), alpha-tubulin (mouse anti-alpha-tubulin and Cy5-donkey anti-mouse IgG). These antibodies are available as the CellCiphr HepG2 assay kit (Millipore).Digital images of each well were captured using a Cellomics ArrayScan VTI (Thermo Scientific Cellomics) (0.8 NA objective, 0.63x optical coupler, and XF-93 filter set) at 20x magnification. The images were acquired using the autofocus feature of the ArrayScan instrument, which entails the following steps. First, the camera focuses on channel 1 (Hoechst 33342), where nuclei are identified. Second, a Z offset of 1 um is used for capturing mitochondria (MitoTracker Red). […]

Row | Compound | AC50 | outcome
1 | CCCCCCCCn1sccc1=O | 3.62 µM (active) | –
2 | CCCCCCCCOC(=O)c1ccc(C(=O)OCCCCCCCC)c(C(=O)OCCCCCCCC)c1 | – | inactive
3 | CC(C)(C)OOC(C)(C)CCC(C)(C)OOC(C)(C)C | – | inactive
4 | CN(C)[C@@H]1C(=O)C(C(N)=O)=C(O)[C@@]2(O)C(=O)C3=C(O)c4c(O)cccc4[C@@](C)(O)[C@H]3C[C@@H]12 | – | inactive
5 | CCCSC(=O)N(CCC)CCC | – | inactive
6 | CC(C)(O)c1cnn2c(-c3ccc(F)c(-c4c(F)cccc4C#N)c3)cnc2n1 | – | inactive
7 | Clc1ccc(Cl)c(Cl)c1 | – | inactive
8 | Clc1ccc(C(c2ccc(Cl)cc2)C(Cl)(Cl)Cl)cc1 | 54.7 µM (active) | –
9 | N#CC(Br)(Br)C(N)=O | – | inactive
10 | Cc1cccc(N)c1N | – | inactive
11 | O=Cc1ccco1 | – | inactive
12 | COC(=O)c1ccccc1N | – | inactive
13 | Oc1ccc2ccc3cccc4ccc1c2c34 | 49.1 µM (active) | –
14 | CN(C)c1ccc(C(=O)c2ccc(N(C)C)cc2)cc1 | 0.317 µM (active) | –
15 | c1ccc(N=Nc2ccccc2)cc1 | – | inactive
16 | Cc1cc(N=Nc2ccccc2C)ccc1N | – | inactive
17 | COC(=O)Nc1nc2ccccc2[nH]1 | 3.13 µM (active) | –
18 | CC(C)(C)C(O)(CCc1ccc(Cl)cc1)Cn1cncn1 (stereo not given) | 110 µM (active) | –
19 | ClC1=C(Cl)C2(Cl)C3C(Cl)C=CC3C1(Cl)C2(Cl)Cl (stereo not given) | 67.9 µM (active) | –
20 | COP(=S)(OC)SCN1C(=O)c2ccccc2C1=O | – | inactive

Row | Compound | AC50 | outcome
21 | c1ccc2c(c1)oc1ccccc12 | – | inactive
22 | Cc1ccc(N)c(N)c1 | – | inactive
23 | CS(=O)(=O)NC(=O)c1cc(Oc2ccc(C(F)(F)F)cc2Cl)ccc1[N+](=O)[O-] | – | inactive
24 | C=CCc1ccc2c(c1)OCO2 | – | inactive
25 | Oc1ccccc1Cl | – | inactive
26 | CNC(=O)Oc1cccc2c1OC(C)(C)C2 | – | inactive
27 | CCN(CC)CCO | – | inactive
28 | Nc1ccc([N+](=O)[O-])cc1 | – | inactive
29 | Nc1ccc(Cc2ccc(N)cc2)cc1 | – | inactive
30 | OCCCBr | – | inactive
31 | Nc1ccc(Cl)cc1N | 0.944 µM (active) | –
32 | CCN(CC)N=O | – | inactive
33 | c1ccc(C2CO2)cc1 (stereo not given) | – | inactive
34 | O=[N+]([O-])c1ccc(Oc2ccc(Cl)cc2Cl)cc1 | – | inactive
35 | Cc1ccc(N)cc1 | – | inactive
36 | CC(C)(OOC(C)(C)c1ccccc1)c1ccccc1 | – | inactive
37 | CC(C)N(Cc1ccccc1)C(=O)C(C)(C)C | – | inactive
38 | CCC[CH2][Sn]([Cl])([CH2]CCC)[CH2]CCC | 0.388 µM (active) | –
39 | CCCCOC(=O)c1ccccc1C(=O)OCc1ccccc1 | – | inactive
40 | CO[C@@H]1[C@H](OC(=O)NC(=O)CCl)CC[C@]2(CO2)[C@H]1[C@@]1(C)O[C@@H]1CC=C(C)C | – | inactive
